Source: PubChem BioAssay AID504834 (National Center for Advancing Translational Sciences (NCATS), 2011)
In all, about 320,000 compounds went through this assay and about 22,000 (6.9%) were called active. Roughly 27% stayed inconclusive and do not appear here. Calls follow the shape of the dose curve; as a rule, active = well fitted inhibition curve with a large enough effect; inconclusive = small, poorly fitted or top-dose-only effect, or another doubt; inactive = no such curve, though single readings can be large or run the other way. For the sample, actives were picked, then their nearest neighbours and some compounds at random.

Assay: Primary qHTS for delayed death inhibitors of the malarial parasite plastid, 96 hour incubation
Conditions: P. falciparum luciferase reporter growth; series mostly up to 28.7 µM; activity change, negative = inhibition: at the top concentration
Outline: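 P. falciparum expressing integrated firefly luciferase grown in erythrocytes (2% hematocrit, 0.05% parasitemia final) with compounds for 96 hours at 37 C, 5% CO2. Growth inhibition read as loss of luminescence after adding luciferase detection reagent.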
% is scaled to controls: 0 for no effect and ±100 for the full control effect; potency is read from the fitted curve at half-maximal effect.

Structure (SMILES) | activity change, negative = inhibition | Potency
C=CCN1C(=O)C2(OCCCO2)c2cccc(Cl)c21 | -23.1% (inactive) | 
Cn1c(SCC(=O)Nc2ccc(N3CCOCC3)cc2)nnc1C(F)(F)F | -8.65% (inactive) | 
CCc1ccc(C(CNc2nc(C(F)(F)F)nc3ccccc23)N(C)C)cc1 (stereo not given) |  | 11.7 µM (active)
COc1ccc(C(=O)N2CCC(C(=O)Nc3ccc(C)cc3)CC2)cc1 | -19.5% (inactive) | 
COCC1CCN(C(=O)CCc2nnc(C3(c4ccc(Cl)cc4)CCC3)o2)C1 (stereo not given) | -0.798% (inactive) | 
CC(=O)NC(CC(=O)Nc1cccc(S(=O)(=O)N2CCCC2)c1)c1ccccc1 (stereo not given) | -13.5% (inactive) | 
CC(=O)c1nnn(-c2ccc(Cl)cc2C#N)c1C | 0.592% (inactive) | 
COC(=O)CNc1nc(Cl)nc(N2CCC(C)CC2)n1 | 9.44% (inactive) | 
CC1CCc2c(sc3nc4n(c(=O)c23)CCS4)C1 (stereo not given) | -29.8% (inactive) | 
Cc1ccc(O)c(/C=N/NC(=O)COc2ccc3c(C)cc(=O)oc3c2)c1 |  | 10.4 µM (active)
CCOC(=O)c1cn[nH]c1NC(=S)Nc1ccccc1 | 183% (inactive) | 
CCC1S/C(=N/N=C/c2ccco2)NC1=O (stereo not given) | 3.41% (inactive) | 
CCOC(=O)c1ccc(NC(=O)CNC(=O)c2ccco2)cc1 | 254% (inactive) | 
CCOC(=O)CSc1nc2c(c(=O)n(C)c(=O)n2C)n1Cc1ccccc1F | 74% (inactive) | 
Cc1nc2ccccc2n1CC(=O)N/N=C/c1cccs1 |  | 2.33 µM (active)
CC(=O)c1ccc(S(=O)(=O)N2CCC3(CC2)OCCO3)cc1 | -2.99% (inactive) | 
CCCCN1C(=O)/C(=C/C=C2/C=Cc3ccccc3N2CC)SC1=S |  | 0.117 µM (active)
O=C(NCCCn1ccnc1)Nc1ccc(Cl)cc1Cl | -24.9% (inactive) | 
COc1ccc(NC(=O)CN(C)C(=O)/C=C/c2cn(Cc3ccccc3)nc2-c2cccnc2)cc1 |  | 9.28 µM (active)
CN(NC(=O)c1ccccc1)c1nc2ccccc2nc1C(F)(F)F | 31.1% (inactive) | 
CCCCOc1ccc(CSC(=N)N)cc1[N+](=O)[O-] |  | 2.33 µM (active)
COc1ccccc1C(=O)NC(CCSC)C(=O)N1CCN(C(C)=O)CC1 (stereo not given) | 31.3% (inactive) | 

Structure (SMILES) | activity change, negative = inhibition | Potency
Cc1ccc(N=C2SCCCN2C(=O)c2cccc(N3C(=O)CCC3=O)c2)cc1Cl | -0.425% (inactive) | 
CCOC(=O)c1sc(NC(=O)CSc2nc3c(c(=O)n2-c2ccccc2)SCC3)c(C(=O)OCC)c1C |  | 3.7 µM (active)
CC(C)c1nnc(NC(=O)COC(=O)/C=C/c2ccc([N+](=O)[O-])cc2)s1 | 49.2% (inactive) | 
CCOC(=O)C1=C(C)Nc2nc3ccccc3n2C1c1cccs1 (stereo not given) | -13.8% (inactive) | 
Cc1ccc(C(=O)N/C(=C/c2cccs2)C(=O)NCC2CCCO2)cc1 (stereo not given) | 32.8% (inactive) | 
Cc1ccc(-c2ncc(Cl)cc2-c2ccc(S(C)(=O)=O)cc2)cn1 |  | 13.5 µM (active)
CN(CC(=O)NCc1ccc2c(c1)OCO2)CC(=O)Nc1ccc(F)c(F)c1F | -27.8% (inactive) | 
O=C(/C=C/c1ccco1)NC(=S)N1CCCCC1 | 16% (inactive) | 
CCCCn1c(N)c(N(CCC(C)C)C(=O)c2ccc([N+](=O)[O-])o2)c(=O)[nH]c1=O | -27.6% (inactive) | 
O=C(COC(=O)c1ccc([N+](=O)[O-])cc1Cl)NC(=O)c1ccccc1 | 28.7% (inactive) | 
COc1cc(CNCc2ccc(OC)c3ccccc23)cc(OC)c1OC | -15.6% (inactive) | 
CCOc1ccc(C(CC(=O)O)NC(=O)C23CC4CC(CC(C4)C2)C3)cc1OC (stereo not given) | 21.1% (inactive) | 
O=C(CN(C(=O)c1csnn1)c1cccc(Cl)c1)NC1CCCC1 | 45.8% (inactive) | 
Cc1ccc(OC(=O)c2c(C)nn(-c3ccccc3)c2C)cc1 | 101% (inactive) | 
COc1ccc(-c2cc(=O)oc3cc(OCC(=O)N[C@@H](Cc4c[nH]c5ccccc45)C(=O)O)ccc23)cc1 | 30.8% (inactive) | 
CCOC(=O)C1(CCOC)CCN(Cc2cc3ccccc3s2)CC1 | -25.4% (inactive) | 
CC(O)c1nc2ccccc2n1Cc1ccc([N+](=O)[O-])cc1 (stereo not given) |  | 1.85 µM (active)
O=C(NCCN1C(=O)S/C(=C\c2cccnc2)C1=O)c1cccc(OC(F)F)c1 | -27.2% (inactive) | 
CSc1nccc(NC(=O)c2ccc(C(C)(C)C)cc2)n1 | 13.2% (inactive) | 
O=C1CCC(=O)N(c2ccccc2)N1 | 11.7% (inactive) | 
CC(=O)N1CCC(C(=O)OCc2ccc(Cl)cc2)(c2ccccc2)CC1 | -22% (inactive) | 
O=C(Nc1nnc(C2=COCCO2)o1)c1ccc([N+](=O)[O-])s1 |  | 11.7 µM (active)

Structure (SMILES) | activity change, negative = inhibition | Potency
CCOc1cc(C(=S)N2CCOCC2)ccc1OS(=O)(=O)c1ccc(Br)cc1 | 13.8% (inactive) | 
CSc1ncccc1C(=O)Nc1ccc(C)cn1 | 43.7% (inactive) | 
COc1cccc(NC(=S)NCc2ccccn2)c1 | 6.5% (inactive) | 
COc1ccc(CCN2C(=O)C3CC=C(C)CC3C2=O)cc1OC (stereo not given) | 17.6% (inactive) | 
O=C(Nc1cccc2c1N(C(=O)c1ccco1)CCC2)c1ccco1 | 17.6% (inactive) | 
CCOC(=O)C1C(c2ccc(Cl)cc2)NC(=S)NC1(O)C(F)(F)F (stereo not given) | 7.76% (inactive) | 
Cc1cccc(C)c1NC(=O)CSc1ccc([N+](=O)[O-])cn1 | -13.6% (inactive) | 
CN(C)C(=O)c1ccc(NC(=O)COC(=O)c2cc3c(s2)CCCCC3)cc1 | -11.1% (inactive) | 
CCOc1ccc(NC(=O)CCC(=O)N/N=C/c2ccc([N+](=O)[O-])s2)cc1 |  | 4.15 µM (active)
Cn1nc(C(F)(F)F)cc1C(=O)O | 36.7% (inactive) | 
CCCOc1ccc(-c2c(C(=O)N/N=C/c3ccco3)nnn2-c2nonc2N)cc1 | 23.2% (inactive) | 
O=C(COC(=O)CCc1ccc(S(=O)(=O)N2CCOCC2)cc1)Nc1cccc(Cl)c1 | 1.04% (inactive) | 
CN1CCC[C@@H]1CCO[C@](C)(c1ccccc1)c1ccc(Cl)cc1 |  | 15.1 µM (active)
CC(NCc1cccs1)C(=O)Nc1cc(Cl)cc(Cl)c1 (stereo not given) | -2.74% (inactive) | 
CCC(C(=O)NC1CCCC1)N(C(=O)Cn1nnc(-c2ccc(C)o2)n1)c1ccc(OC)c(OC)c1 (stereo not given) | -18.7% (inactive) | 
COCCCNS(=O)(=O)c1cccc(S(=O)(=O)c2cccc(S(=O)(=O)NCCCOC)c2)c1 | 0% (inactive) | 
COC(=O)C1=C(Nc2ccc(C)cc2)C=C(C)C(C(=O)OC)C1c1ccc(F)cc1 (stereo not given) |  | 11.7 µM (active)
CC1CC(C)CN(S(=O)(=O)c2ccc(C(=O)NN3CCOCC3)cc2)C1 (stereo not given) | 3.68% (inactive) | 
CCOC(=O)c1ccc(NC(=O)c2nc[nH]c2C(=O)N[C@@H](CCCCNC(=O)OC(C)(C)C)C(=O)OC(C)(C)C)cc1 |  | 5.86 µM (active)
Cc1cccc(C2=N/C(=C/c3cccs3)C(=O)O2)c1 | -19.3% (inactive) | 
CCCCc1nc(NCc2ccccc2)c(C#N)c2c1CCCC2 |  | 5.22 µM (active)
